Hits are enriched below; roughly 11% of the tested compounds scored in any of these assays.
Tau FP inhib = inhibitors of human tau fibril formation; 280,000 tested, 0.39% active; K18 P301L tau heparin fibrillization, Alexa594 FP, 6 h; Potency, µM (series often up to 57.7 µM), without a hit: at the top dose activity, negative = inhibition, usual class: inhibitors; P10636; note: potency is the fitted concentration of half-maximal effect; nearly all actives have a fitted effect of over 55% in size
Target sequence (P10636 561-689 P618L limits assumed): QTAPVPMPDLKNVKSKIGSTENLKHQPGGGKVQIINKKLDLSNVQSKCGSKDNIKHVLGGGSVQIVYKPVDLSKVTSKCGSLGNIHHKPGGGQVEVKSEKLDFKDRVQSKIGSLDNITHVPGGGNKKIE
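Steps: dispense K18 P301L tau (15 uM plus 0.24 uM Alexa 594 tracer, final) in pH 7 sodium acetate; add compound; add heparin (20 uM final); incubate 6 hr, 37 C; add ThT (30 uM final); after 1 hr ambient, read FP.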
Sfp PPTase inh = inhibitors of Bacillus subtilis Sfp phosphopantetheinyl transferase; Biochemical Sfp PPTase activity, qHTS; Potency, µM, for inactives: largest response in the series, negative = inhibition, hits mostly inhibitors; 310,000 tested, 3.5% active;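 note: the enzyme is Sfp with the accession as filed and its product quenches rhodamine fluorescence; potency is the fitted concentration of half-maximal effect; 0% = enzyme reaction without inhibitor and -100% = no enzyme wells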
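Step 1, compound plus 15 nM Sfp-PPTase, 15 min, room temperature. Step 2, add rhodamine-CoA (5 uM) and BHQ-2-YbbR (12.5 uM). Step 3, read 525/598 nm fluorescence at 0 and 30 min.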
FBPA coupling cs = coupling enzyme interference in Giardia aldolase counter-screen | AID 2472 | activity change, negative = inhibition, % at 58.2 µM, hits read low | coupling enzyme system counterscreen, AmpLite Red fluorescence | 290,000 tested, 0.67% active; in the data active = activity change below about -30%
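First, compound is pin-transferred into glyceraldehyde-3-phosphate coupling-enzyme reagent at 57.5 uM final and held 10 min at RT. Next, substrate, coupling system and AmpLite Red are added. After 20 min RT, fluorescence (525/598 nm) is read.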
G9a inh = G9a (human) methyltransferase inhibition; Q96KQ7; G9a H3K9 monomethylation, AlphaScreen, 2 h; Potency, µM (series often up to 102 µM), for the others: top-dose activity, negative = inhibition, actives largely listed as inhibitors; 350,000 tested, 8.8% active; note: potency is the fitted concentration of half-maximal effect; nearly all actives have a fitted effect of over 75% in size
Target sequence (Q96KQ7 913-1193 limits assumed): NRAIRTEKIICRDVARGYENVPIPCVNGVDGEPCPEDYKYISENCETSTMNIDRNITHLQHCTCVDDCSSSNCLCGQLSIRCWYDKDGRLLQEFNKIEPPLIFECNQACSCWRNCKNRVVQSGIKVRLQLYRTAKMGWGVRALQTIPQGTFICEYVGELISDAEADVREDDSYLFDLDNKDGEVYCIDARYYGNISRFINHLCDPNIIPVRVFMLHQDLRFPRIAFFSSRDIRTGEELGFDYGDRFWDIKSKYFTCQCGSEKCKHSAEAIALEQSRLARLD
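Quantitative HTS format: methyltransferase activity on a biotin-tagged H3K9 peptide is measured by AlphaScreen, using a rabbit anti-monomethyl-H3K9 antibody with streptavidin donor and anti-IgG acceptor beads. Final levels are 20 nM enzyme, 500 nM peptide, 20 uM SAM; 2 h RT.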
Tau fluor counter = counter-screen for tau fibril formation inhibitors | tau K18 P301L Alexa594 fluorescence, heparin fibrillization | Potency, µM (series often up to 57.7 µM), without a hit: at the highest dose activity change, negative = decrease | 280,000 tested, 0.93% active; note: potency is the fitted concentration of half-maximal effect; nearly all actives have a fitted effect of over 55% in size
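Human tau K18 P301L (15 uM unlabeled, 0.24 uM Alexa 594-labeled) in 100 mM sodium acetate pH 7 with 20 uM heparin, 6 hr at 37 C. ThT 30 uM added, 1 hr ambient; Alexa 594 FP and total fluorescence read at 555/632 nm.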
Tau fibril ThT = inhibitors of human tau fibril formation, thioflavin T binding; 270,000 tested, 2.1% active; recombinant tau K18 P301L (four-repeat tau fragment), heparin-induced fibrillization, ThT fluorescence; Potency, µM (titrated, usually from 57.4 µM), for the others: at the top dose activity, negative = inhibition, actives largely listed as inhibitors; note: potency is the fitted concentration of half-maximal effect; nearly all actives have a fitted effect of over 55% in size
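Heparin-induced fibrillization of the P301L-mutant K18 repeat-domain fragment of human tau was followed by ThT binding in quantitative high-throughput format.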
The depositor's hits bear a star; ? = inconclusive; . = no result shown; ! = repeats disagree; [ ] = another dose, or the depositor's remark. Unless noted, calls come from the whole dose curve; as a rule, active = well fitted curve in the direction sought with a large enough effect; inconclusive = small, poorly fitted or top-dose-only effect, or another doubt; inactive = no such curve, though single readings can be large; an effect the other way counts as inactive or inconclusive. Unless noted, % is set by controls: 0 for no effect and ±100 for the full control effect.

SMILES | Tau FP inhib | Sfp PPTase inh | FBPA coupling cs | G9a inh | Tau fluor counter | Tau fibril ThT
COc1cccc(CN(C(=O)c2ccco2)C2CCS(=O)(=O)C2)c1 (centres undefined) | . | 3% | . | . | . | .
COc1ccc(/C=C/C(=O)c2ccc3c(c2)OCO3)cc1OC | . | . | . | 12%[12.7 µM] | . | .
COc1ccc(-c2c(-c3cc(OC)cc(OC)c3)n(C)c3ccc(-c4ccc(S(N)(=O)=O)cc4)cc23)cc1 | . | . | . | 6%[0.501 µM] | . | .
CCOC(=O)[C@H]1[C@H]2COc3cc(OC)ccc3[C@@H]2N2C(=O)CN(Cc3ccc(OC)cc3)C(=O)[C@@]12C | . | . | . | 12%[0.501 µM] | . | .
N#Cc1c2ccc(OCC(N)=O)cc2n2ccccc12 | -2% | 4% | -37* | -44%[12.7 µM] | -24% | -8%
Cc1nc(SCC(=O)NC2CCS(=O)(=O)C2)c2c3c(sc2n1)CCCC3 (centres undefined) | . | . | . | 50µM* | . | .
Cc1cccc(C(=O)N2CCc3cc(CNC(=O)c4ccco4)ccc32)c1 | -8% | . | . | 0%[59 µM] | -4% | -1%
COc1ccccc1NC(=O)CSc1nnc(Cc2cccn2C)n1CCc1ccccc1 | 7% | 7% | 5 | ? | -14% | ?
COC(=O)C(NC(=O)c1ccccc1)(Nc1nccs1)C(F)(F)F (centres undefined) | -9% | 2% | -1 | -1% | -9% | -10%
COc1cc(CN2CCN(CCCc3ccccc3)C(CCO)C2)cc(OC)c1O (centres undefined) | . | -5% | -41* | 40µM* | . | .
CCOc1cc(/C=C2\C(=O)N(CCc3ccc(OC)c(OC)c3)C(C)=C2C(=O)OC)ccc1O | ? | 50µM* | -16 | ? | ? | 28µM*
CN(C(=O)c1ccoc1)c1ccccc1I | . | -1% | 7 | . | . | .
CCN(CC)c1ccc(C2CC(=O)NC3=C2C(=O)CC(C)(C)C3)cc1 (centres undefined) | 7% | -2% | 1 | 50µM* | -4% | -7%
Cc1cc(O)c(C(c2ccc(F)cc2)N2CCCCC2)c(=O)n1Cc1ccco1 (centres undefined) | -11% | . | . | ? | -16% | ?
Cc1ccc(/C=N/NC(=O)c2cccc(S(=O)(=O)Nc3ccccc3Cl)c2)o1 | 5% | 18% | -2 | 1%[59 µM] | -16% | -12%
CCOC(=O)C1=C(C)NC2(O)c3ccccc3C(=O)C12O (centres undefined) | 1% | 79µM* | -23 | -33%[59 µM] | 4% | 2%
O=C1ON=C(c2cccc([N+](=O)[O-])c2)/C1=C/c1ccc(O)cc1 | 4% | -61% | 3 | 22µM* | -20% | ?
Cc1noc(C)c1S(=O)(=O)Nc1ccc(C(=O)Nc2ccc(C(C)C)cc2)cc1 | ? | . | . | -24%[59 µM] | ? | -3%
C/C=C(\C)CN1CCN(c2cc(C)ccc2C)CC1 | 5% | ? | -1 | 1.3µM* | -3% | 0%
COC(CN1C(=O)C(O)=C(C(C)=O)C1c1ccccn1)OC (centres undefined) | -5% | 79µM* | -7 | ? | 0% | -3%
O=C1CSC(=NC2CCCCC2)N1 | ? | -5% | 1 | 13%[12.7 µM] | -8% | 22µM*
CCc1ccc(NC(=O)c2ccc(F)c(S(=O)(=O)NCc3ccc(Cl)c(Cl)c3)c2)cc1 | ? | . | . | 4%[59 µM] | -21% | 14%
Nc1cccc(Oc2ccc3c(c2)C(=O)N(CC2CCCO2)C3=O)c1 (centres undefined) | 4% | 2% | 2 | . | -20% | -12%
COc1cccc(/C=N/Nc2ccc(C(=O)O)cc2)c1O | -3% | -18% | 1 | 6% | -17% | ?
Cc1ccccc1NC(=O)CCNC(=O)Cn1ccc2ccccc2c1=O | -3% | . | . | -1%[59 µM] | -10% | -6%
SMILES | Tau FP inhib | Sfp PPTase inh | FBPA coupling cs | G9a inh | Tau fluor counter | Tau fibril ThT
COc1ccc(Cn2nnnc2C(CC(C)C)N2CCC(C(N)=O)CC2)cc1 (centres undefined) | 8% | 5% | -1 | . | 3% | -2%
Nc1ccc(NC2C[C@@H](C(=O)O)NC2=O)cc1 (some centres undefined) | -3% | 15% | -4 | 50µM* | -6% | -7%
Cc1nc2c(C(=O)NCc3ccccc3)c[nH]n2c(=O)c1Cl | 1% | 17% | 4 | 79µM* | -4% | -1%
CCOc1ccc(S(=O)(=O)NNS(=O)(=O)c2ccc(C)cc2C)cc1 | . | 79µM* | 0 | 3.5µM* | . | .
CCCCn1c(N)c(N(Cc2ccccc2OC)C(=O)c2cc(CC)c(C)s2)c(=O)[nH]c1=O | . | . | . | 13%[12.7 µM] | . | .
Cc1sc2nc(SCC(=O)Nc3cccc(C(=O)O)c3)[nH]c(=O)c2c1C | . | . | . | 25µM* | . | .
Cc1ccc(N=Cc2nc(-c3ccco3)oc2O)cc1 | 2% | 9% | -1 | 1%[59 µM] | ? | ?
CCc1nc(SCC(=O)c2ccc(C)c(C)c2)n[nH]1 | -3% | 79µM* | 2 | 6.3µM* | -1% | 0%
COc1ccc(Br)cc1CNC(=O)CN1CCSc2ccccc21 | 6% | . | . | -42%[59 µM] | ? | ?
COCC1CCCCN1Cc1cn[nH]c1-c1ccc2cc(OC)ccc2c1 (centres undefined) | -4% | 14% | -1 | -5% | -18% | -16%
c1ccc2c(CSCCc3ccncc3)cccc2c1 | 8% | 50µM* | -12 | -13% | 1% | 1%
CC1=NN(C(C#N)c2c(C)nn(Cc3ccccc3)c2C)C(C)(C)C1 (centres undefined) | -3% | 17% | 2 | 35µM* | 5% | 1%
CCOC(=O)c1cc2c(=O)n3ccccc3nc2n(Cc2ccco2)c1=NC(=O)c1ccc(OC)cc1 | 3% | ? | 1 | -12% | -7% | ?
COc1cc(/C=C2\SC(=S)N(CCC(=O)Nc3ccc(O)cc3)C2=O)cc(OC)c1OC | . | -13% | 0 | 1% | . | .
Cc1cc(=O)oc(C)c1C(=O)NCc1ccccn1 | 5% | -29% | . | 1.6µM* | -6% | -14%
CN1/C(=C/C=N/NC(=O)c2ccc([N+](=O)[O-])cc2)C(C)(C)c2ccccc21 | -6% | 15% | -1 | 8%[59 µM] | ? | 6.3µM*
O=C(CN1CCOCC1)Nc1cccc(C(=O)Nc2cccc(C(F)(F)F)c2)c1 | 5% | 1% | 1 | -24% | -4% | -3%
CCCCCCCSc1nnc(-c2ccccc2N)c(=O)[nH]1 | 10% | 16% | 10 | ? | -21% | ?
O=C(CN1CCN(CC(=O)Nc2ccccc2F)CC1)Nc1ccc2c(c1)OCCO2 | 6% | 24% | 1 | 35µM* | -15% | -15%
CCOc1ccc2[nH]c(=O)c(CN(Cc3nnnn3Cc3ccco3)C3CCCCC3)cc2c1 | ? | 4µM* | -23 | ? | -28% | 22µM*
Cc1ccc(S(=O)(=O)/N=S(/c2ccccc2)C(C)C)cc1 (centres undefined) | ? | 18µM* | 1 | 4.5µM* | -7% | ?
CCN(CCCNC(=O)CN(C)S(=O)(=O)c1cccc2nsnc12)c1cccc(C)c1 | 8% | 0% | -1 | 18µM* | -21% | -19%
